# Compound activity (PubChem)
# ALDH1A1 block – qHTS Assay for Inhibitors of Aldehyde Dehydrogenase 1 (ALDH1A1); Aldehyde dehydrogenase 1A1 (Homo sapiens), P00352; Purified ALDH1A1, NADH fluorescence, propionaldehyde substrate; Potency, µM (series often up to 75.3 µM), for inactives: at the top dose activity, negative = inhibition, usual class: inhibitors; hit rate 7.3% among 220,000;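 further: plate controls were no enzyme wells and a reference inhibitor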
# HTT aggregate – qHTS Multiplex Assay to Identify Dual Action Probes in a Cell Model of Huntington: Aggregate Formation (GFP) | PC12 HttQ103-GFP aggregates, Acumen cytometry, 40 h | Potency, µM (series often up to 46.1 µM), for inactives: top-dose activity change, negative = inhibition, most hits filed as inhibitors | hit rate 1.1% among 220,000; active means well fitted curve in the direction sought with a large enough effect; inconclusive means small, poorly fitted or top-dose-only effect, or another doubt; inactive means no such curve, though single readings can be large; an effect the other way counts as inactive or inconclusive; further: on the % scale 0 is the no-effect control and ±100 the full control effect; nearly all actives have a fitted effect of over 60% in size
#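 Steps: seed 1500 PC12 HTTQ103-GFP cells/well; add tebufenozide, 100 nM final; add compound titration; add ATPLite reagent; quantify GFP aggregates by laser scanning cytometry.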
# LMNA splice mod – qHTS Assay for Modulators of Lamin A Splicing; hit rate 0.01% among 200,000; AID 1487, 2009; HeLa LMNA splicing GFP/RFP minigene ratio, 48 h; Potency, µM (titrated, usually from 46.1 µM), for the others: at the top dose ratio change, negative = inhibition, most hits filed as inhibitors; active means well fitted inhibition curve with a large enough effect in the signal ratio, with a control signal flat, not every such curve was filed as active; inconclusive means small, poorly fitted or top-dose-only effect, or effect the other way, or a change in a side signal; the % refers to the signal ratio; further: on the % scale 0 is the no-effect control and ±100 the full control effect
#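 S3 HeLa cells stably expressing lamin A-EGFP splicing minigene plus DsRed2, 600 cells/well, 48 h compound exposure at 37C. Laser-scanning cytometry; analysed as GFP (500-530 nm)/RFP (575-640 nm) total intensity ratio; 0.5% DMSO vehicle.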
# HTT ATP protect – qHTS Multiplex Assay to Identify Dual Action Probes in a Cell Model of Huntington: Cytoprotection (ATP). hit rate 0.14% among 230,000. PC12 HTT-Q103 induced, cytoprotection, ATP luminescence, 40 h. Potency, µM (series often up to 56.4 µM), for inactives: cytoprotection (ATP increase), actives largely listed as activators; active means well fitted curve in the direction sought with a large enough effect; inconclusive means small, poorly fitted or top-dose-only effect, or another doubt; inactive means no such curve, though single readings can be large; an effect the other way counts as inactive or inconclusive; further: % of control where 0% means no effect; nearly all actives have a fitted effect of over 45% in size
#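 PC12 cells with ecdysone-inducible HTT exon 1 Q103-GFP, induced with 100 nM tebufenozide and co-treated with library compounds in a dose series (1536-well, 1500 cells/well). Cytoprotection read as ATP content by ATPlite luminescence.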
# HPGD block – qHTS Assay for Inhibitors of HPGD (15-Hydroxyprostaglandin Dehydrogenase); purified HPGD, NADH fluorescence kinetic, PGE2 substrate; Potency, µM, inactives show at the top dose activity change, negative = inhibition, hits mostly inhibitors; hit rate 4.3% among 150,000; further: on the % scale 0 is the no-effect control and ±100 the full control effect
# Target sequence (P15428 whole entry, looked up): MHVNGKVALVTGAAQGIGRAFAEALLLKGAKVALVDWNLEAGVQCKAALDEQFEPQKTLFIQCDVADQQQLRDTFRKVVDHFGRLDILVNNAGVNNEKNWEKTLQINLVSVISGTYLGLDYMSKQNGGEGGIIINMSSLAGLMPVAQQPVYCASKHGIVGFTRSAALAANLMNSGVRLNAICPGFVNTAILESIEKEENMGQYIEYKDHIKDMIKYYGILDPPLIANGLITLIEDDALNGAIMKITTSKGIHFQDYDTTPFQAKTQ
#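 NADH formation kinetics: reaction with 30 uM PGE2 and 1 mM NAD+ (final), 20 nM enzyme, Tris-HCl pH 8 with Tween 20, after 15 min compound preincubation at room temperature. Fluorescence change, last versus first of five reads.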
# KDM4E inh – qHTS Assay for Inhibitors of Human Jumonji Domain Containing 2E (JMJD2E); hit rate 1.6% among 230,000; JMJD2E catalytic domain, FDH-coupled NADH fluorescence (FDH is formaldehyde dehydrogenase); Potency, µM (series often up to 57.1 µM), without a hit: at the top dose activity change, negative = inhibition, most hits filed as inhibitors; Lysine-specific demethylase 4E (Homo sapiens), B2RXH2; AID 2147, 2009;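 further: 0% = wells with enzyme and -100% = buffer wells without enzyme; nearly all actives have a fitted effect of over 50% in size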
# Target sequence (B2RXH2 1-337 limits assumed): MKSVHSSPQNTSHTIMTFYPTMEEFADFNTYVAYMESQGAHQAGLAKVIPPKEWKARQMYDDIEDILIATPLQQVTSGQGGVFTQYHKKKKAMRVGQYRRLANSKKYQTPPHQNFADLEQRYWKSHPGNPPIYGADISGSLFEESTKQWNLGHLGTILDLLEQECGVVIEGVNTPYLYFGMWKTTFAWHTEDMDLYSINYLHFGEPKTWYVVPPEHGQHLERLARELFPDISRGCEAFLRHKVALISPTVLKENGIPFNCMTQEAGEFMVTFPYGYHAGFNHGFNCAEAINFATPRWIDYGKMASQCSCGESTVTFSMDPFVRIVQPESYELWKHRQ
# * marks the source's active call; other numbers are inactive results; ? = inconclusive; / = not tested or not shown; [ ] = another dose, or the depositor's remark. Shown are actives, neighbours in structure and some others; about 9.2% of the full set was active somewhere. Unless noted, the call rests on the fitted dose curve; in most records, active means well fitted inhibition curve with a large enough effect (not every such curve was filed as active); inconclusive means small, poorly fitted or top-dose-only effect, or another doubt; inactive means no such curve, though single readings can be large or run the other way. Potency means the concentration at half of the fitted maximal effect.
SMILES,ALDH1A1 block,HTT aggregate,LMNA splice mod,HTT ATP protect,HPGD block,KDM4E inh
O=C(/C=C/c1ccccc1)N/C(=C/c1ccccc1)C(=O)N1CCCCC1,14µM*,-9%,-5%,-14%,/,-13%
C/C(=C1/C(=O)N(c2ccc([N+](=O)[O-])cc2)N=C1c1ccccc1)N(C)C,-8%,13µM*,?,-38%,-1%,2%
O=C(Nc1ccc(Cl)cc1C(F)(F)F)c1cc(S(=O)(=O)NCc2ccccc2)ccc1F,/,/,-8%[46 µM],/,/,/
CCOc1ccc(N2C(=O)CC(Sc3ncccn3)C2=O)cc1 (configuration not stated),22µM*,-1%,8%,-8%[0.074 µM],1%,2%
Cc1cccc(NC(=O)c2sc3nc4c(c(-c5cccs5)c3c2N)CN(C)CC4)c1,14µM*,19%[9.22 µM],14%,-13%,-17%,-8%
Clc1cccc(Cl)c1/C=N\Nc1nccs1,?,0%,11%,14%,7.9µM*,1%
Cc1ccc(S(=O)(=O)Cc2ccc(C(=O)NCc3ccc4c(c3)OCO4)o2)cc1,10µM*,?,-12%,-73%[10 µM],-13%,0%
S=c1[nH]nc(C2CCCCC2)n1/N=C/c1ccco1,?,5%,16%,3%[0.074 µM],?,12%
Cc1occc1C(=O)NC(C)C(C)(C)C (configuration not stated),1%,21%,-5%,0%,32µM*,3%
O=C(O)Cn1c(C(=O)Nc2nc(-c3ccccc3Cl)cs2)cc2ccccc21,/,-5%,/,-13%,/,/
O=c1cc(-c2ccccc2)nc(SCc2nc(-c3ccccc3Cl)no2)[nH]1,/,/,-16%[46 µM],/,/,/
Cc1oc(-c2ccccc2)nc1Cn1c(=O)cc(-c2ccccc2)c2c(C)nn(C)c21,/,/,-19%[46 µM],/,/,/
Cc1nn(S(=O)(=O)c2ccc(Br)cc2)c(C)c1S(=O)(=O)N1CCCCCC1,/,/,17%[46 µM],/,/,/
COc1ccccc1NC(=O)c1ccc(-c2ccccc2[N+](=O)[O-])o1,7.9µM*,4%,/,-19%,/,8%
O=C(NC1CC1)c1ccc(F)cc1Cl,-6%,-8%,-14%,-8%,20µM*,0%
COC(=O)NC(/C(C(=O)OC)=C(\C)NCc1ccccc1)c1ccccc1 (configuration not stated),28%[13.5 µM],/,/,-28%[10 µM],/,/
CCc1ccc(NC(=O)N(CCN2CCOCC2)Cc2ccc3c(c2)CCCN3CC)cc1,?,11%[9.22 µM],13%,-1%,?,4%
CCOc1ccc(N2CC(NC(=O)c3cc4ccccc4o3)CC2=O)cc1 (configuration not stated),/,/,11%[46 µM],/,/,/
O=C1CC(N2CCN(c3ccccn3)CC2)C(=O)N1CC(c1ccccc1)c1ccccc1 (configuration not stated),3.2µM*,2%,?,-39%[10 µM],-27%,-5%
O=C(c1nc2ccccn2c1CN1CCC(Cc2ccccc2)CC1)N1CCCC1,11µM*,-18%,/,-31%,/,-10%
O=C(CCNc1ccc(Br)cc1)c1cccc([N+](=O)[O-])c1,0.63µM*,-3%,?,4%,/,-9%
COc1ccccc1CNC(=O)C1CCCN(S(=O)(=O)c2ccc3c(c2)CCCN3C(C)=O)C1 (configuration not stated),/,/,-4%[46 µM],/,/,/
CCc1ccc(NC(=S)Nc2cc(C(=O)O)ccc2N2CC3CC(C2)c2cccc(=O)n2C3)cc1 (configuration not stated),18µM*,15%,8%[9.22 µM],7%,/,?
Cc1sc2c(c1C)C(=O)/C(=C\Nc1ccncc1)S(=O)(=O)N2C,/,-25%[9.22 µM],/,-1%[10 µM],/,-1%
COCCNC(=O)C1CCCN(S(=O)(=O)c2ccc3c(ccn3C)c2)C1 (configuration not stated),/,/,-7%[46 µM],/,/,/
SMILES,ALDH1A1 block,HTT aggregate,LMNA splice mod,HTT ATP protect,HPGD block,KDM4E inh
NCCc1ccn[nH]1,0%[20.9 µM],9%[20.6 µM],?,-12%[40.3 µM],1%,-7%[25.5 µM]
CNc1ccc(Br)cc(C(=O)/C=C/c2cc(OC)ccc2OC)c1=O,?,-2%[9.22 µM],7%,13%[10 µM],?,?
Cc1ccc(S(=O)(=O)/N=C2/NC(=O)/C(=C/c3ccncc3)S2)cc1,?,-3%,16%,?,14µM*,?
Cc1ccc(NC(=O)CSc2nnc(-c3cc4occc4n3C)n2-c2ccccc2C)c(Cl)c1,/,/,11%[46 µM],/,/,/
Cc1cc(-c2csc(NC(=O)c3ccc(=O)n(C)n3)n2)c(C)n1CC1CCCO1 (configuration not stated),20µM*,16%,-3%,-27%[10 µM],-10%,-22%
CCOc1cccc(C(=O)Nc2cccc(-c3nc4ncccc4o3)c2C)c1,18µM*,-16%,-7%,-11%,?,-10%
Clc1ccc2[nH]c3c(N4CCC5(CC4)OCCO5)ncnc3c2c1,?,8.9µM*,?,-98%,?,?
Cc1ccc(CC(Cc2nc3ccccc3[nH]2)c2nc3ccccc3[nH]2)cc1 (configuration not stated),5%,/,/,-14%[1.9 µM],-12%,7%
O=C(Nc1ccccc1)Nc1cccc(C(F)(F)F)c1,-2%,22µM*,/,-80%,/,-3%
Cc1ccccc1NC(=S)NCc1ccc2[nH]c3c(c2c1)CCCC3,?,-28%,?,/,20µM*,-8%
CCC1SC2=NC(C)=C(C(=O)OCC(C)C)C(/C=C/c3ccccc3OC)N2C1=O (configuration not stated),-11%,19%,3%,-2%,-24%,-8%
C=CCN(C(=O)CNC(=O)c1cccs1)C(C(=O)NC1CCCCC1)c1cccnc1 (configuration not stated),10%,9%[9.22 µM],16%[46 µM],6%[10 µM],/,?
CCN(CC)S(=O)(=O)c1ccc2c(c1)nc(CCC(=O)OCC(=O)Nc1c(F)cccc1F)n2C,10µM*,9%,-1%,/,-10%,-3%
Cc1cccc(N2CCN(C(c3ccccc3)c3nnnn3C(C)(C)C)CC2)c1C (configuration not stated),?,?,0%,-2%[10 µM],-16%,-4%
Cc1ccc(C)c(NC(=S)NNC(=O)c2cc3c(s2)CCC(C)C3)c1 (configuration not stated),22µM*,-8%,-10%,25%[10 µM],/,17%
COc1ccccc1NS(=O)(=O)c1cc(NC(=O)CNC(=O)c2cc(C)cc(C)c2)ccc1C,-14%,13%,?,-7%[10 µM],-4%,-1%
Cc1ccc(-n2ncc(C(=O)Nc3ccc4c(c3)OCO4)c2C2CCN(C(=O)OC(C)(C)C)CC2)c(C)c1,/,/,-14%[46 µM],/,/,/
CC1CCC2C(=O)OC(Cc3ccccc3)CN2C1c1ccc(Br)cc1 (configuration not stated),1%[13.5 µM],/,/,?,/,/
CC(C)C(NC(=O)CSCc1ccc([N+](=O)[O-])cc1)C(C)C,-10%,?,?,-13%[10 µM],10µM*,-2%
